The list is not random: actives were taken first. Their share in the collection is about 0.88%.
TRHR agonist-1: agonists of human TRH receptor | P34981 | TRHR cells, calcium flux fluo-8, FDSS agonist mode | activation, % at 2 µM | 360,000 tested, 0.18% active; in the data active means activation above about 30%; further: 0% is about no effect
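Fluo-8-loaded TRHR cells; 10 s baseline, compound added, kinetic Ca2+ fluorescence read 1/s, agonist mode.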
CBFb-RUNX1 inh: CBF-beta/RUNX1 interaction disruption. AlphaScreen CBFb-His/RUNX1-biotin binding, biochemical. 230,000 tested, under 10 active. Q01196+Q13951. Potency, µM (titrated, usually from 59.8 µM), without a hit: at the top dose activity, negative = inhibition, actives largely listed as inhibitors; further: % of control where 0% means no effect
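Compounds were screened at multiple concentrations against a preformed CBF-beta(His)/RUNX1(biotin) complex (30 nM of each) for 15 min at room temperature, followed by 90 min with nickel and streptavidin beads and AlphaScreen reading.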
IL2 activator: activates IL-2 in a cell-based reporter assay; IL-2 activation reporter assay, cell-based qHTS; stimulated with anti-CD3/CD4/CD28 beads; in transgenic mouse T cells; activation, % (series mostly up to about 46 µM); 360,000 tested, 0.065% active; in the data active means activation above about 50%; inconclusive means mostly about 30% to 49%; further: 0% is about no effect
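Using fluorescent plate cytometry, EGFP and DsRed are detected in transgenic mouse T cells stimulated 18 h at 37 degrees C with antibody-coated beads after 60 min compound pretreatment.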
MBNL1-CUG inh: blocks human MBNL1 binding to CUG repeat RNA | Potency, µM (top dose mostly 57.5 µM), for inactives: top-dose activity change, negative = inhibition, hits mostly inhibitors | TR-FRET MBNL1-His/biotin-(CUG)12 binding, 665/545 ratio | 280,000 tested, 0.036% active | AID 2675; active means well fitted inhibition curve with a large enough effect in the signal ratio, with a control signal flat, not every such curve was filed as active; inconclusive means small, poorly fitted or top-dose-only effect, or effect the other way, or a change in a side signal; inactive means no such curve, though single readings can be large or run the other way; the % refers to the signal ratio; further: potency means the concentration at half of the fitted maximal effect; on the % scale 0 is the no-effect control and ±100 the full control effect
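Ratiometric TR-FRET (665 over 545 nm, excitation 340 nm) tracks disruption of MBNL1-His/biotin-(CUG)12 complex after 60 min at room temperature, with compounds at 92 nM to 58 uM final.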
TRHR enhancer-1: allosterically enhances the human TRH receptor | enhancement, % at 2 µM | P34981 | TRHR cells, fluo-8 calcium fluorescence, EC20 TRH enhancement | AID 493056 | 360,000 tested, 0.66% active; in the data active means enhancement above about 30%; further: 0% is about no effect
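Enhancer read-out: after compound pinning and an initial kinetic agonist-mode read, an EC20 of TRH (10 nM final) was injected and fluo-8 calcium signal (Ex 480/Em 530) followed at 1 s/cycle for 100 cycles in TRHR-expressing cells.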
Epigenetic derep: derepresses silenced GFP reporter in murine cells. murine LDR cells, GFP reporter derepression, 30 h. Potency, µM (doses to about 53.9 µM), for inactives: top-dose GFP activation, most hits filed as activators. 280,000 tested, 0.2% active. AID 1865; further: potency means the concentration at half of the fitted maximal effect; % of control where 0% means no effect; nearly all actives have a fitted effect of over 60% in size
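Derepression of a silenced CMV-GFP reporter in murine LDR cells is scored by enumerating GFP-positive cells with a laser-scanning microplate cytometer after 30 hours of treatment at 37 C.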
TRHR enhancer-2: human TRH receptor allosteric enhancement confirmation; shares compounds with TRHR enhancer-1; TRH receptor cell assay, enhancer confirmation qHTS; activity change, negative = inhibition, % at 46.1 µM; 970 tested, under 10 active;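 further: compound effect scored on response to added TRH at EC20 of 10 nM; 0% is about no effect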
TRHR agonist-2: confirmation of human TRH receptor agonists; shares compounds with TRHR enhancer-1; TRHR-expressing cells, agonist activation read-out; Potency, µM (doses to about 46.1 µM), inactives show at the top dose activation, most hits filed as activators; 970 tested, 8% active; AID 493078; further: potency means the concentration at half of the fitted maximal effect; 0% is about no effect; nearly all actives have a fitted effect of over 75% in size
* hit, by the source's call; ? = inconclusive; nt = no result shown. Unless noted, the call rests on the fitted dose curve; in most records, active means well fitted curve in the direction sought with a large enough effect; inconclusive means small, poorly fitted or top-dose-only effect, or another doubt; inactive means no such curve, though single readings can be large; an effect the other way counts as inactive or inconclusive.

SMILES	TRHR agonist-1	CBFb-RUNX1 inh	IL2 activator	MBNL1-CUG inh	TRHR enhancer-1	Epigenetic derep	TRHR enhancer-2	TRHR agonist-2
COc1cc(CNc2ncc(-c3ccc(Br)cc3)n2C)cc(OC)c1O	0	nt	1	-7%	41*	nt	0	5%
COc1cc(/C=C2\SC(=S)N(C(Cc3ccccc3)C(=O)O)C2=O)ccc1O (stereo unspecified)	34*	-10%	2	nt	4	0%	0	?
O=C(CNc1ccccc1)N/N=C/c1c[nH]c2ccccc12	-1	-4%	-2	-6%	2	0%	nt	nt
COc1cccc(/C=N/NC(=O)c2c(C)nc3ccc(Br)cn23)c1O	35*	nt	-1	7%	2	0%	0	?
COc1cc(F)c(S(=O)(=O)N2CCN(S(=O)(=O)c3ccc4c(c3)OCCO4)CC2)c(F)c1	2	nt	nt	nt	2	nt	nt	nt
COc1cc(OC)c(OC)cc1CN1CCCC(C(=O)N2CCCC2)C1 (stereo unspecified)	1	nt	-4	0%	6	nt	nt	nt
O=C(Nc1cc(C(F)(F)F)ccc1N1CCOCC1)C1CC1	0	nt	0	nt	49*	nt	-9	0%
COc1ccc(/C=C2\OC(=S)N(C)C2=O)cc1	0	11%	-5	39%	-1	2%	nt	nt
CC(C(=O)Nc1ccc(F)c(F)c1F)N(C)CCOc1ccccc1 (stereo unspecified)	0	nt	-3	-10%	46*	nt	-8	1%
Cc1ccc2nc(-c3ccc(NC(=O)COC(=O)c4cncc(Br)c4)cc3)sc2c1	0	1%	1	27%	44*	0%	5	0%
CC1=NN(c2ccc(C(=O)O)cc2)C(=O)CC1	0	nt	0	-3%	44*	nt	5	5%
Cc1c(/C=N/O)c2ccccn2c1C=O	0	23%	-4	18%	60*	4%	0	1%
CCc1ccccc1N(CC(=O)N/N=C/c1ccc(OC(=O)OC)c(OC)c1)S(C)(=O)=O	43*	2%	1	8%	-4	2%	4	1%
O=C(O)c1cccc(S(=O)(=O)N2CCN(S(=O)(=O)c3ccc4c(c3)OCCO4)CC2)c1	2	nt	nt	nt	6	nt	nt	nt
O=C(COC(=O)c1cnccn1)Nc1ncc(Cl)cc1Cl	0	nt	-2	nt	-3	nt	nt	nt
O=S(=O)(c1ccc2ccccc2c1)N1CCCCC1	-1	11%	-4	-2%	-4	0%	nt	nt
CCCn1c2ccccc2c2nnc(SCc3[nH]c(=O)[nH]c3C(=O)CCCCC(=O)OCC)nc21	0	5%	-1	?	4	7%	nt	nt
COc1cccc(CNc2nc3c(-c4ccccc4)nnn3c3ccccc23)c1	-2	nt	nt	nt	30	2%	nt	nt
Cn1c2ccsc2c2cnn(Cc3ccccc3F)c(=O)c21	-2	nt	nt	nt	-3	nt	nt	nt
CC(NC(=O)CSc1nc(-c2ccccc2F)nc2cc(=O)[nH]n12)c1nc2ccccc2n1C (stereo unspecified)	0	nt	nt	nt	17	-3%	nt	nt
COc1ccccc1C(=O)OCc1cc(=O)n2nc(C3CCCCC3)sc2n1	0	nt	nt	nt	-1	0%	nt	nt
Cc1cccc(NS(=O)(=O)c2ccc(C)c(C(=O)NCC(c3cccs3)N(C)C)c2)c1 (stereo unspecified)	1	nt	-6	nt	42*	nt	2	3%
CCc1cc2ccc(C)c(C)c2nc1SCC(=O)Nc1cc(C)on1	1	nt	2	9%	2	nt	nt	nt
COc1ccc2ccccc2c1/C=N/NC(=O)c1cccc(Br)c1	0	-8%	1	-5%	10	-2%	nt	nt

Source: PubChem BioAssay (National Center for Advancing Translational Sciences (NCATS))
